Inconclusive results are not listed. The source holds several records for some structures; these can differ, active in one and inactive in another. The source made the active and inactive calls. The calls were made as follows, unless noted: active = hit-call score of the fitted dose curve at least 0.9, where 1 is the maximum; inactive = score below 0.9.
Columns and labels:
[1] = CCTE_Deisenroth_AIME_384WELL_CTox_Active: Cytotoxicity Assessment (CTOX) in CCTE's 384-well Estrogen Receptor Transactivation Assay with AIME metabolic competence (metabolism positive), Deisenroth Lab (AID 2284037; active = hit-call score of the fitted dose curve at least 0.9, where 1 is the maximum;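 also: chemicals first conditioned 2 h by alginate-bound induced rat liver S9 before cells; activity means signal loss indicating cell death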)
Summary of the method: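 Chemicals pre-incubated 2 hours with alginate-immobilised phenobarbital/beta-naphthoflavone-induced male Sprague Dawley rat liver S9, then conditioned medium applied 24 hour to VM7Luc4E2 cells. Viability by fluorogenic protease substrate; 10-point series 0.002 - 200 uM.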

[2] = target: Estrogen receptor (Homo sapiens) (UniProt P03372); assay: CCTE_Deisenroth_AIME_384WELL_LUC_Inactive: CCTE's 384-well Estrogen Receptor Transactivation Assay without AIME metabolic competence (ERTA luciferase; metabolism negative), Deisenroth Lab (AID 2284038; active = hit-call score of the fitted dose curve at least 0.9, where 1 is the maximum;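 also: VM7Luc4E2 breast cells given medium preincubated 2 h with S9-free microspheres; hits raise estrogen receptor luciferase signal so potencies reflect agonists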)
Summary of the method: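 Metabolism-negative mode: chemicals (10-point, 0.002–200 uM) held 2 h with alginate-water microspheres, then conditioned medium applied to VM7Luc4E2 cells for 24 h. Luciferase induction referenced to 17beta-estradiol.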

[3] = target: Estrogen receptor (Homo sapiens) (UniProt P03372); assay: CCTE_Deisenroth_AIME_384WELL_LUC_Shift: CCTE's 384-well Estrogen Receptor Transactivation Assay with AIME metabolic competence data shift (ERTA luciferase; difference in metabolism positive and negative), Deisenroth Lab (AID 2284041);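 also: shift is response with S9 minus without S9 so positive means metabolism raised ER signal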
Summary of the method: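 Chemicals (0.002–200 uM, 10 points) pre-incubated 2 h with alginate-encapsulated induced male Sprague Dawley rat liver S9 or S9-free, then medium applied 24 h to VM7Luc4E2 cells; luciferase. Endpoint is per-concentration difference, S9-positive minus negative.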

[4] = CCTE_Shafer_MEA_acute_AB: CCTE's Alamar Blue Assay for Cytotoxicity in the Neural Acute Assay, Shafer Lab (AID 2284069; active = hit-call score of the fitted dose curve at least 0.9, where 1 is the maximum;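 also: active compounds lower the viability signal compared with DMSO wells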)
Summary of the method: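 Cytotoxicity endpoint for acute MEA exposures of primary rat cortical neurons on day 13 or 15. Resazurin reduction is read fluorescently at 544/590 nm, with DMSO as the negative-control baseline.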

[5] = CCTE_Deisenroth_AIME_384WELL_CTox_Inactive: Cytotoxicity Assessment (CTOX) in CCTE's 384-well Estrogen Receptor Transactivation Assay without AIME metabolic competence (metabolism negative), Deisenroth Lab (AID 2284039; active = hit-call score of the fitted dose curve at least 0.9, where 1 is the maximum;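 also: cell viability via live-cell protease substrate cleaved to fluorescent probe; cells exposed 24 h to medium preincubated 2 h with alginate-water beads without S9; loss of fluorescence signal means loss of viability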)
Summary of the method: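 Fluorescence from a live-cell protease substrate, read after 24 h in VM7Luc4E2 cells, indicated viability. Test medium came from a 2 h AIME step without hepatic S9 (alginate-water microspheres); concentrations spanned 0.002 - 200 uM, single technical replicate per run.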

[6] = CCTE_Shafer_MEA_dev_active_electrodes_number: CCTE's Neural Network Formation Assay for Number of Active Electrodes, Shafer Lab (AID 2284040; active = hit-call score of the fitted dose curve at least 0.9, where 1 is the maximum;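 as to AC50: potency for loss of active electrodes versus DMSO so lower counts are hits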)
Summary of the method: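 Primary rat cortical neurons on 16-electrode MEA wells, exposed from day 0 through day 12 with compound renewed at DIV 5 and 9 feeds. Active electrodes (mean firing ≥5 spikes/min) counted at DIV 5, 7, 9, 12; trapezoidal AUC across days, loss-of-signal versus DMSO.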

[7] = CCTE_Shafer_MEA_dev_burst_rate: CCTE's Neural Network Formation Assay for Burst Rate, Shafer Lab (AID 2284042);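 as to AC50: potency for loss of burst rate below DMSO control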
Summary of the method: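 Developmental network assay measuring how 12-day exposure of rat cortical neuron cultures alters bursting on extracellular MEA recordings. Values are AUC of well-mean burst rate across four recording days, relative to DMSO vehicle.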

[8] = CCTE_Shafer_MEA_dev_bursting_electrodes_number: CCTE's Neural Network Formation Assay for Number of Bursting Electrodes, Shafer Lab (AID 2284043; active = hit-call score of the fitted dose curve at least 0.9, where 1 is the maximum;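 as to AC50: potency is for loss of bursting electrodes relative to DMSO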)
Summary of the method: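 Primary rat cortical neurons plated on 16-electrode MEA wells, exposed from day 0 with compound renewed at DIV 5 and 9. Electrodes bursting ≥1 burst per 2 min counted on days 5, 7, 9 and 12; trapezoidal AUC across days, fitted for loss versus DMSO.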

[9] = CCTE_Shafer_MEA_dev_per_burst_interspike_interval: CCTE's Neural Network Formation Assay for Burst Interspike Interval, Shafer Lab (AID 2284044);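 also: mean spike spacing inside bursts as AUC over recordings on days 5 7 9 12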
Summary of the method: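 Mean interspike interval within single-electrode bursts, averaged over bursting electrodes, from rat cortical cultures on MEA plates recorded on days 5, 7, 9 and 12. Continuous compound exposure from plating; trapezoidal AUC fitted downward relative to DMSO.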

[10] = CCTE_Shafer_MEA_dev_burst_duration_mean: CCTE's Neural Network Formation Assay for Mean Burst Duration, Shafer Lab (AID 2284045)
Summary of the method: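 Primary rat cortical neurons on 48-well 16-electrode MEA plates, exposed from day 0 with renewal at DIV 5 and 9; spontaneous activity recorded on days 5, 7, 9, 12. Well-mean burst duration across bursting electrodes, collapsed as trapezoidal AUC; DMSO baseline.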

[11] = CCTE_Shafer_MEA_dev_interburst_interval_mean: CCTE's Neural Network Formation Assay for Mean Interburst Interval, Shafer Lab (AID 2284046);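 also: well-mean interburst interval of bursting electrodes as AUC over four recording days; curve fitted for decrease in interburst interval relative to DMSO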
Summary of the method: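 Network formation assay in primary rat cortical cultures, exposed from DIV 0 to 12. Mean interburst interval per well, integrated as AUC over four recordings.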

[12] = CCTE_Shafer_MEA_dev_inter_network_spike_interval_mean: CCTE's Neural Network Formation Assay for Mean Inter-network Spike Interval, Shafer Lab (AID 2284047)
Summary of the method: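 Compound was given at plating to primary rat cortical neurons and renewed with full medium changes on DIV 5 and 9. Extracellular activity was recorded on days 5, 7, 9, 12; AUC values were fitted for loss relative to DMSO control.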

[13] = CCTE_Shafer_MEA_dev_network_spike_number: CCTE's Neural Network Formation Assay for Number of Network Spikes, Shafer Lab (AID 2284048);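 as to AC50: fit as a loss of signal meaning fewer network spikes than DMSO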
Summary of the method: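 Primary rat cortical neurons on PEI/laminin 48-well MEA plates, dosed from plating day 0 for 12 days, renewed at DIV 5 and 9. Network spike counts recorded DIV 5, 7, 9, 12, collapsed as trapezoidal AUC; DMSO baseline.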

[14] = CCTE_Shafer_MEA_dev_per_network_spike_spike_number_mean: CCTE's Neural Network Formation Assay for Mean Number of Spikes in a Network Spike, Shafer Lab (AID 2284053);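 as to AC50: fitted as decrease in spikes per network spike relative to DMSO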
Summary of the method: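 First, rat cortical cells (1.5 x 10^5/well) were seeded onto MEA wells; second, dosing began at plating and was refreshed on DIV 5 and 9; finally, network-spike spike counts across DIV 5–12 were summarized as AUC.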

[15] = CCTE_Shafer_MEA_dev_per_network_spike_spike_percent: CCTE's Neural Network Formation Assay for Percent of Spikes in a Network Spike, Shafer Lab (AID 2284054)
Summary of the method: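 Rat primary cortical neurons were grown on 48-well MEA plates (16 electrodes/well), exposed from plating day 0 through day 12, with treatment renewed on DIV 5 and 9. Percent of spikes within 0.05 s network-spike peaks was measured, summarised as AUC across days 5, 7, 9, 12.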

[16] = CCTE_Shafer_MEA_dev_LDH: CCTE's Lactate Dehydrogenase Assay for Cytotoxicity in the Neural Network Formation Assay, Shafer Lab (AID 2284068; active = hit-call score of the fitted dose curve at least 0.9, where 1 is the maximum;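 also: exposure for twelve days from plating with re-dosing on DIV 5 and 9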)
Summary of the method: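 Developing rat cortical networks on MEA plates are exposed to compound for 12 days from plating. LDH activity is measured spectrophotometrically, with DMSO as baseline.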

[17] = UKN5_HCS_SBAD2_cell_viability: Viability Assessment in the University of Konstanz (UKN) Leist Lab Neurite Outgrowth Assay in human iPSC-derived immature Dorsal Root Ganglia Neurons (UKN5) (AID 2284056)
Summary of the method: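 iPSC-derived immature peripheral neurons (SBAD2) seeded on Matrigel with CHIR99021, SU5402 and DAPT, dosed 1 h later for 24 h. Viability from Hoechst H-33342 and calcein-AM live staining, high-content imaging; bidirectional fit versus DMSO.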

[18] = UKN5_HCS_SBAD2_neurite_outgrowth: University of Konstanz (UKN) Leist Lab Neurite Outgrowth Assay in human iPSC-derived immature Dorsal Root Ganglia Neurons (UKN5) (AID 2284070); details: actives raise or lower the signal
Summary of the method: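 Read-out: calcein-AM-stained neurite area by high-content imaging, Hoechst H-33342 for viability, after 24 h exposure of iPSC-derived immature dorsal root ganglia neurons. Activity fitted in both directions relative to DMSO baseline.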

Measured: AC50

Sequence of Estrogen receptor (Homo sapiens) (P03372 whole entry, looked up): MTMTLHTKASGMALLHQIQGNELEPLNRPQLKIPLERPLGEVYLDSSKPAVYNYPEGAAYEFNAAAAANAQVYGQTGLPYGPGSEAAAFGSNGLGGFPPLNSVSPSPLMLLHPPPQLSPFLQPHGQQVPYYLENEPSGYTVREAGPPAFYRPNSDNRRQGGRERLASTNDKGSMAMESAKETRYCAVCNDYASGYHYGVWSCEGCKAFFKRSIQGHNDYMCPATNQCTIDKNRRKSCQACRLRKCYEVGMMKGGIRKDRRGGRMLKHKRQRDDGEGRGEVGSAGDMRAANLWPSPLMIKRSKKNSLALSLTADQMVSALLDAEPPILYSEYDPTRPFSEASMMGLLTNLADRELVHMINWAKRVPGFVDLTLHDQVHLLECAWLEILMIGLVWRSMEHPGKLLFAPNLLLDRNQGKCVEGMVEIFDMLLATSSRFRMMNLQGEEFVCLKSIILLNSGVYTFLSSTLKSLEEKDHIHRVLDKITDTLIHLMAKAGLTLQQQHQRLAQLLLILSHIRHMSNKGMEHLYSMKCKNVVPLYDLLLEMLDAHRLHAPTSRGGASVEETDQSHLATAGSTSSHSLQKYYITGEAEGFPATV

Cc1ccc(N=CN(C)C=Nc2ccc(C)cc2C)c(C)c1
inactive: [1] | [2] | [3] | [4]

CC1(C)C(C=C(Cl)Cl)C1C(=O)OC(C#N)c1cccc(Oc2ccccc2)c1 (centres undefined)
active: [2] 57.9 µM | [5] 2.33 µM | [6] 9 µM | [7] 3.77 µM | [8] 6.24 µM | [11] 3.49 µM | [13] 2.98 µM | [14] 6.97 µM | [15] 8.41 µM
inactive: [6] | [3] | [7] | [8] | [9] | [10] | [11] | [12] | [13] | [14] | [15] | [16] | [4]

COC(=O)N(C(=O)N1CO[C@@]2(C(=O)OC)Cc3cc(Cl)ccc3C2=N1)c1ccc(OC(F)(F)F)cc1
active: [6] 21.2 µM | [8] 15 µM | [15] 15 µM | [16] 7.61 µM
not listed: [2] | [4] | [17] | [18]
inactive: all other assays above

COP(=S)(OC)SCn1nnc2ccccc2c1=O
active: [5] 100 µM | [14] 24.9 µM | [15] 4.18 µM | [17] 47.2 µM | [16] 22.7 µM | [18] 35.1 µM
not listed: [6]
inactive: all other assays above

O=c1n(Cl)c(=O)n(Cl)c(=O)n1Cl
inactive: [2] | [5] | [3]

CCSC(=O)N1CCCCCC1
active: [6] 3.42 µM | [8] 1.93 µM
not listed: [4] | [17] | [18]
inactive: all other assays above

CCOP(=S)(OCC)Oc1nc(Cl)n(C(C)C)n1
inactive: [1] | [2] | [5] | [3]
